# From paper PMC7862700, “An all-to-all approach to the identification of sequence-specific readers for epigenetic DNA modifications on cytosine”
# Columns and labels:
# Experiment in all cases: DAPPL (digital affinity profiling via proximity ligation, sequencing); 10 mM Tris-HCl pH 7.5, 50 mM NaCl, 1 mM DTT, 4% glycerol, room temperature, 30 min; GST-TFs on glutathione beads, 16-mer random dsDNA library, 0.1% formaldehyde crosslink after washing; high values mean tight binding
# FEV = target: T1, FEV (Homo sapiens, UniProt Q99581 1-238); settings: protein: recombinant; tags: N-terminal GST; dsDNA, one strand shown
# T1 sequence: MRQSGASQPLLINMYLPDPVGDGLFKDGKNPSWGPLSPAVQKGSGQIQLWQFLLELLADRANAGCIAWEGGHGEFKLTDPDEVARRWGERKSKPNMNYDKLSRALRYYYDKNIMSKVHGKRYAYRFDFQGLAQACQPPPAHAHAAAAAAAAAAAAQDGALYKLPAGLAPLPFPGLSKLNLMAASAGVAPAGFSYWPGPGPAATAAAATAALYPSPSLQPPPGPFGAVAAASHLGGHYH
# Summary of the method: (§1)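 Pools of DNA-barcoded human transcription factors, expressed in yeast as GST fusions on glutathione beads and combined with a tag-only sample, were incubated with 200 nmole of a 16-mer random double-stranded DNA library. Incubation took 30 min at room temperature in Tris/NaCl/DTT/glycerol buffer and was followed by washing, 0.1% formaldehyde crosslinking, proximity ligation (BsaI/T4 ligase, 1 h, 37 °C), PCR amplification and sequencing on an Illumina NextSeq500. Binding signal is the ratio of a hexamer's read frequency for a factor to its frequency for the tag-only sample.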
# ETV5 = ETV5 (Homo sapiens, UniProt P41161 1-510); settings: protein: recombinant; tags: N-terminal GST; dsDNA, one strand shown
# ETV5, sequence (P41161 whole entry): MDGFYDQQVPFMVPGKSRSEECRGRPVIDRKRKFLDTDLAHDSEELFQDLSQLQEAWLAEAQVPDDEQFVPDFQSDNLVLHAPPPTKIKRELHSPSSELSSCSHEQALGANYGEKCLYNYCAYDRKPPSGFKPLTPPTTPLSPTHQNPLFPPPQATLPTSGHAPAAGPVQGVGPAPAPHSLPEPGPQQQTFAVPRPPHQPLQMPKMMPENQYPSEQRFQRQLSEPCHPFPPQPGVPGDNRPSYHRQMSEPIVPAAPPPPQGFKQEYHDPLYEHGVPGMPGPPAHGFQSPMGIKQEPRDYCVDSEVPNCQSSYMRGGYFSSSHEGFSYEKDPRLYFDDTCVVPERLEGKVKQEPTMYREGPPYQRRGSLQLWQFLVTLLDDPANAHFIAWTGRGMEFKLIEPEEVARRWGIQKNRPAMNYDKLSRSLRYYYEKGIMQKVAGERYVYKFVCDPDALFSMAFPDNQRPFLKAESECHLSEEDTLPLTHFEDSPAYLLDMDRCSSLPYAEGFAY
# Summary of the method: as §1
# HSF1 = HSF1 (Homo sapiens, UniProt Q00613 1-529); settings: protein: recombinant; tags: N-terminal GST; chain copies: 3; dsDNA, one strand shown
# HSF1, sequence (Q00613 whole entry): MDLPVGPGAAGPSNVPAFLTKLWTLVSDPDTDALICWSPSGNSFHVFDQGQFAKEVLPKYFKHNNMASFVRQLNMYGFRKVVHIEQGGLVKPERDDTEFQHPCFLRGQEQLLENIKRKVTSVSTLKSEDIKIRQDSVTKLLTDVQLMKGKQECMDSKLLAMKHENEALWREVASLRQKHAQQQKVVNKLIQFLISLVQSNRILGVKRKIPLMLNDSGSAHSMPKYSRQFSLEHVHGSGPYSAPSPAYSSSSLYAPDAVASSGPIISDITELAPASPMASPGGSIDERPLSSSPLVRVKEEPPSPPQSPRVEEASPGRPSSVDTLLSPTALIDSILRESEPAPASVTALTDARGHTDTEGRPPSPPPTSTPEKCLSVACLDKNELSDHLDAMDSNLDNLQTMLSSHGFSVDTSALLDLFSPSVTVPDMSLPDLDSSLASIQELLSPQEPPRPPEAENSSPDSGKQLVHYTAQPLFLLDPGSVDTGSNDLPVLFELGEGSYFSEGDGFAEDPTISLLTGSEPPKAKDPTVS
# Summary of the method: as §1
# SPIC = target: T2, SPIC (Homo sapiens, UniProt Q8N5J4 1-248); settings: protein: recombinant; tags: N-terminal GST; dsDNA, one strand shown
# T2 sequence: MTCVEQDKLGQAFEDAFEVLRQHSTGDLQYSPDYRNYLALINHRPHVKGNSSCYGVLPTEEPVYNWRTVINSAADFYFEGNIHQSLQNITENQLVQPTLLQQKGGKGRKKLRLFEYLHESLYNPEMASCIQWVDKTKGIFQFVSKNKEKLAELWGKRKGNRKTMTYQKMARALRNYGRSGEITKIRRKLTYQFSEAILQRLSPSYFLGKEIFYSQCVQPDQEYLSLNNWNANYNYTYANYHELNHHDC
# Summary of the method: as §1
# ELF4 = ELF4 (Homo sapiens, UniProt Q99607 1-663); settings: protein: recombinant; tags: N-terminal GST; dsDNA, one strand shown
# ELF4, sequence (Q99607 whole entry): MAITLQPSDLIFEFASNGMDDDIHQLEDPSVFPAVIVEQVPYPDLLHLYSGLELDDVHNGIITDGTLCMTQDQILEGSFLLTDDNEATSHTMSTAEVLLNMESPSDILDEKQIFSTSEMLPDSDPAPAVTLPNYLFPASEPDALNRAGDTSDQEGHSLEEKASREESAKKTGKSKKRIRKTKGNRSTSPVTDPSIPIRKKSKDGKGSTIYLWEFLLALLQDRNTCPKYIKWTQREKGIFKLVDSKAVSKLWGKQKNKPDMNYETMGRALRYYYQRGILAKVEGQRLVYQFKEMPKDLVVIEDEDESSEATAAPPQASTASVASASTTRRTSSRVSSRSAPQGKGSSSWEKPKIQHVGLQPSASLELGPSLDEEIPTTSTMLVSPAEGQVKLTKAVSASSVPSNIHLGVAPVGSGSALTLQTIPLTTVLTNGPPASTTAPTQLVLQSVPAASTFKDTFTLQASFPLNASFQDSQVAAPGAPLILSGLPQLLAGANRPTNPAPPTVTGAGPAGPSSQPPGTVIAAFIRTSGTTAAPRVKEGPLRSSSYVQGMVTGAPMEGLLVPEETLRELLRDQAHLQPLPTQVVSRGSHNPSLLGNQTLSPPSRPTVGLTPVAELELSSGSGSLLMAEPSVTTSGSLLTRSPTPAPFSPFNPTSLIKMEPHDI
# Summary of the method: as §1
# ELK4 = target: T3, ELK4 (Homo sapiens, UniProt P28324-2 1-405); settings: protein: recombinant; tags: N-terminal GST; dsDNA, one strand shown
# T3 sequence: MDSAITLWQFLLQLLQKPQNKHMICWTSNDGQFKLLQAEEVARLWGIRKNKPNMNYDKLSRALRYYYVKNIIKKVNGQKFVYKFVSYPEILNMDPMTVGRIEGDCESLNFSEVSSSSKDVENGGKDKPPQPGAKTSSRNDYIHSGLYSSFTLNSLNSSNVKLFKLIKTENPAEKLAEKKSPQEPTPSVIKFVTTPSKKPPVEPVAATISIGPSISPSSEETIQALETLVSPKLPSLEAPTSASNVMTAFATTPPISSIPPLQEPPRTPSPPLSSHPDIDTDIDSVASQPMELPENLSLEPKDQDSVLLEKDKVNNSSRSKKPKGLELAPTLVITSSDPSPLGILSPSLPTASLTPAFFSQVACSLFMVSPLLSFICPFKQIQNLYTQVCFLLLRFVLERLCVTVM
# Summary of the method: as §1
# ETV2 = target: T4, ETV2 (Homo sapiens, UniProt O00321 1-342); settings: protein: recombinant; tags: N-terminal GST; dsDNA, one strand shown
# T4 sequence: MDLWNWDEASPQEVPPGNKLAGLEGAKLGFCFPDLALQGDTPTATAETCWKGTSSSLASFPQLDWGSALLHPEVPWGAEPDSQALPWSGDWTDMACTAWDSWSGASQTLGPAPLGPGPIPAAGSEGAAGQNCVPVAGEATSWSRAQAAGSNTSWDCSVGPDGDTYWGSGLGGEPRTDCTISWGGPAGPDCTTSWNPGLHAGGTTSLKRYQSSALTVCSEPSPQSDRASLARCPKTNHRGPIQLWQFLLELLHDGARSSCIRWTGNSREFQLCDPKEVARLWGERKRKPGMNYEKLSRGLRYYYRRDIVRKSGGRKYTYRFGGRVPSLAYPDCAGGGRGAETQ
# Summary of the method: as §1
# ELF3 = target: T5, ELF3 (Homo sapiens, UniProt P78545 1-371); settings: protein: recombinant; tags: N-terminal GST; dsDNA, one strand shown
# T5 sequence: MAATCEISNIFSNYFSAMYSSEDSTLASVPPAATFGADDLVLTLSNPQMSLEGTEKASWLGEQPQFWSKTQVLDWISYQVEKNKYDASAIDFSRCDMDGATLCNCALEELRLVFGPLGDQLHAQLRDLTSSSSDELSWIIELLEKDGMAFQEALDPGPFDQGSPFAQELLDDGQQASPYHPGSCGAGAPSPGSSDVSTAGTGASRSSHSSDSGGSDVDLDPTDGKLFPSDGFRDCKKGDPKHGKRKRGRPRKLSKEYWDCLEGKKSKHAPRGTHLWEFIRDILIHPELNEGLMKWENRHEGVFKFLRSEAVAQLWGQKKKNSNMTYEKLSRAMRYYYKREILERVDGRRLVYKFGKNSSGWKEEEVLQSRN
# Summary of the method: as §1
# CRX = CRX (Homo sapiens, UniProt O43186 1-299); settings: protein: recombinant; tags: N-terminal GST; dsDNA, one strand shown
# CRX, sequence (O43186 whole entry): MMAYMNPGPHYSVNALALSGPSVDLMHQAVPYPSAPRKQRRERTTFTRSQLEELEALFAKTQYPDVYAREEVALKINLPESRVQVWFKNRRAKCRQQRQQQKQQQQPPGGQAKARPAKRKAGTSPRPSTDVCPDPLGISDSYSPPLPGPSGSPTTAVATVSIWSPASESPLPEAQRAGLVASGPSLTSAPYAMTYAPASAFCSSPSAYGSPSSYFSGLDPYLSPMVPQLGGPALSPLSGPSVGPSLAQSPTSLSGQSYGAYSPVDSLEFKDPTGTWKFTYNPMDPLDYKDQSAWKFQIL
# Summary of the method: as §1
# ETV1 = ETV1 (Homo sapiens, UniProt P50549 1-477); settings: protein: recombinant; tags: N-terminal GST; dsDNA, one strand shown
# ETV1, sequence (P50549 whole entry): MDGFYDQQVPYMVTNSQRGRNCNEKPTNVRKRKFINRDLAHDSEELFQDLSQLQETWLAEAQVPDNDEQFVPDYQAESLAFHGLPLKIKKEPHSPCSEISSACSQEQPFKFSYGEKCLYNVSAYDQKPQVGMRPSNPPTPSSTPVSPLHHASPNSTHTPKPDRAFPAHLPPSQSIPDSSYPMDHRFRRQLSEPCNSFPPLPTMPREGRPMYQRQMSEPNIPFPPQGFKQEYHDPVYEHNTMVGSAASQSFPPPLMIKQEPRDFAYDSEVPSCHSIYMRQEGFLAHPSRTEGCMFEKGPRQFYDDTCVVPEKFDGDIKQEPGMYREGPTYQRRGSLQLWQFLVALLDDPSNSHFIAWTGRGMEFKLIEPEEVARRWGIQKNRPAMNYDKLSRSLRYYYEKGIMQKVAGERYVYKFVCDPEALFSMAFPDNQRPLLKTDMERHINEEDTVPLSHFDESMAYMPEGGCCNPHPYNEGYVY
# Summary of the method: as §1
sequence,measurement,setting,value
TAGTAT,binding signal,FEV,"1.28 fold enrichment (6-mer frequency, TF over GST control)"
same,binding signal,ETV5,"1.33 fold enrichment (6-mer frequency, TF over GST control)"
same,binding signal,HSF1,"1.55 fold enrichment (6-mer frequency, TF over GST control)"
same,binding signal,SPIC,"1.43 fold enrichment (6-mer frequency, TF over GST control)"
same,binding signal,ELF4,"1.3 fold enrichment (6-mer frequency, TF over GST control)"
same,binding signal,ELK4,"1.31 fold enrichment (6-mer frequency, TF over GST control)"
same,binding signal,ETV2,"1.34 fold enrichment (6-mer frequency, TF over GST control)"
same,binding signal,ELF3,"1.3 fold enrichment (6-mer frequency, TF over GST control)"
same,binding signal,CRX,"1.68 fold enrichment (6-mer frequency, TF over GST control)"
same,binding signal,ETV1,"1.23 fold enrichment (6-mer frequency, TF over GST control)"
